Compounds with a hit are over-represented: about 6.9% of the library has one in this group of screens.
SW480 rereplic: induces DNA re-replication in SW480 colon adenocarcinoma cells; SW480 DNA re-replication, Hoechst DNA content imaging, 48 h; Potency, µM (highest dose often 46.1 µM), without a hit: at the highest dose re-replication activation, usual class: activators; 340,000 compounds, 1.8% hits; further: potency means the concentration at half of the fitted maximal effect; % of control where 0% means no effect; nearly all actives have a fitted effect of over 55% in size
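250 cells/well; 23 nL cpd via pin tool; 48 hr, 37 C, 5% CO2; Hoechst 40 min; imager read of total nuclear intensity, ex 405/em 500-530 nm.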
Vif-APOBEC3G blk: Vif-A3G binding inhibition; Q9HC16; HeLa A3G-eYFP + Vif (tagged APOBEC3G with the HIV-1 protein that degrades it), YFP fluorescence, overnight; Potency, µM (series often up to 46.1 µM), inactives show at the top dose activity, negative = active, usual class: inhibitors; 410,000 compounds, 0.076% hits; AID 602310; further: potency means the concentration at half of the fitted maximal effect; on the % scale 0 is the no-effect control and ±100 the full control effect; nearly all actives have a fitted effect of over 60% in size
Target sequence (Q9HC16 whole entry, looked up): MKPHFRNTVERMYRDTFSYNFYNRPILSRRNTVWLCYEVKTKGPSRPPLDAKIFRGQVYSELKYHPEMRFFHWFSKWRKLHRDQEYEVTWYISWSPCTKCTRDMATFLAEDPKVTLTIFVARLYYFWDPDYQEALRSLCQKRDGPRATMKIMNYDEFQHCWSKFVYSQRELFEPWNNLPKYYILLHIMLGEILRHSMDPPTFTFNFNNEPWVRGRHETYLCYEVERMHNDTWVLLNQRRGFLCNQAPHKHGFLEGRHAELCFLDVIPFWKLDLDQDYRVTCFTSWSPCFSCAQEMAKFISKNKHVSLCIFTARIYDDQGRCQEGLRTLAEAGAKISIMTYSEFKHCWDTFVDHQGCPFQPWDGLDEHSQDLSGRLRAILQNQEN
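HeLa cells stably expressing Vif and C-terminally eYFP-tagged A3G, seeded overnight at 37 deg C, then exposed to compound by pintool overnight at 37 deg C. Rise in yellow fluorescence (Ex 488/Em 500-530, Acumen) marks blocked Vif-driven A3G degradation.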
MCF10A rerep: inducers of DNA re-replication in MCF 10A breast cells. MCF 10A DNA re-replication, Hoechst nuclear intensity, 48 h. Potency, µM (doses to about 46.1 µM), for inactives: top-dose activity, positive = re-replication, most hits filed as activators. 350,000 compounds, 2.9% hits. AID 624296; further: potency means the concentration at half of the fitted maximal effect; % of control where 0% means no effect; nearly all actives have a fitted effect of over 50% in size
Vif-APOBEC3F blk: inhibitors of Vif-A3F interaction. HeLa A3F-eYFP + Vif (tagged APOBEC3F with the HIV-1 protein that degrades it), YFP fluorescence increase. Potency, µM (top dose mostly 46.1 µM), for the others: top-dose activity, negative = active. 390,000 compounds, 0.2% hits. AID 602313; further: potency means the concentration at half of the fitted maximal effect; % of control where 0% means no effect; nearly all actives have a fitted effect of over 65% in size
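HeLa cells stably expressing Vif plus C-terminally eYFP-tagged A3F were seeded, incubated overnight at 37 deg C, dosed with compound, incubated overnight again at 37 deg C. Yellow fluorescence (Ex 488/Em 500-530) reported blocked Vif-mediated A3F-eYFP degradation.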
IL1B secr inh: inhibitors of inflammasome signaling (IL-1 beta secretion). THP-1 LPS/ATP IL-1B secretion, AlphaLISA, 16 h; hits give low values. activity change, % at 57.5 µM. 360,000 compounds, 4.7% hits. AID 743279; in the data active means activity change below about -50%; inconclusive means mostly about -30% to -49%; further: on the % scale 0 is the no-effect control and ±100 the full control effect
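THP-1 cells pretreated 1 hr with compounds (up to 57.5 uM final), then stimulated with LPS (250 ng/mL final) plus ATP (1.25 mM final); secreted IL-1B measured by AlphaLISA after 16 hr, decreased signal indicating inhibition.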
Giardia kill: kills Giardia lamblia; Giardia lamblia trophozoite viability; activity change, % at 7.66 µM, hits read low; 340,000 compounds, 0.15% hits; AID 540267; in the data active means activity change below about -80%; inconclusive means between about -30% and that limit;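 further: parasites exposed to compound for two days anaerobically before the ATP read; on the % scale 0 is the no-effect control and ±100 the full control effect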
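Luminescence from cellular ATP indicates surviving trophozoites (100 cells/well) following 48 hrs anaerobic compound treatment at 37 deg C; signal develops 15-30 min at room temperature.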
Numbers without * were called inactive; ? = inconclusive; / = no result given; [ ] = dose if it differs, or a comment. Unless noted, the call rests on the fitted dose curve; in most records, active means well fitted curve in the direction sought with a large enough effect; inconclusive means small, poorly fitted or top-dose-only effect, or another doubt; inactive means no such curve, though single readings can be large; an effect the other way counts as inactive or inconclusive.

SMILES | SW480 rereplic | Vif-APOBEC3G blk | MCF10A rerep | Vif-APOBEC3F blk | IL1B secr inh | Giardia kill
Cc1cc(/C=C2/NC(=O)NC2=O)c(C)n1-c1ccccn1 | -5% | -2% | -2% | -18% | 42 | -14
O=C(CSc1nc2c(cnn2-c2ccc(F)cc2)c(=O)[nH]1)Nc1ccc(Br)cc1 | / | 1% | / | 1% | / | /
COc1ccccc1OCC(=O)OC/C(O)=C(\C#N)c1nc2ccccc2[nH]1 | 0% | 2% | 6% | 0% | 44 | 22
CCCCCc1c(-c2ccc(Br)cc2)ncn1CCc1ccccc1OC | / | / | / | / | -83* | /
COc1ccc(-c2c(-c3ccsc3)oc(=O)c3cc(OC)c(OC)cc23)cc1 | -8% | 0% | 1% | 3% | 40 | 2
O=C(Nc1cc2c(cc1C(=O)c1ccc(Br)cc1)OCCO2)c1ccc(Cl)cc1 | / | -6% | / | 1% | / | /
Cc1cccc(OCC(=O)Nc2ccccc2C(=O)OCc2cc(=O)n3ccsc3n2)c1 | / | 0% | / | 4% | / | /
CCCCCCc1cc2cc(-c3nnc(-c4ccccc4O)o3)c(=O)oc2cc1O | 2.3µM* | 3.2µM* | 0.73µM* | ? | 0 | -16
CC(=O)c1ccc(NC2=NS(=O)(=O)c3ccccc32)cc1 | / | 2% | / | -23% | / | /
Cn1nc(-c2ccc(OCC(=O)Nc3ccc(Cl)cc3)cc2)c2ccccc2c1=O | / | -1% | / | 3% | / | /
N=c1c(C(=O)NCCc2ccccc2)cc2c(=O)n3ccccc3nc2n1Cc1ccco1 | 18µM* | 2% | 9.2µM* | -11% | ? | -19
Cc1ccc(-c2ccc(SCC(=O)Nc3ccc4c(c3)OCCO4)nn2)cc1 | -2% | 2% | 16% | -1% | -7 | -12
NC(=O)c1cc(S(=O)(=O)N2CCCC2)ccc1OCCOc1ccccc1 | -8% | -12% | 1% | 6% | -51* | 9
COc1cc(CNCCSc2nnnn2C)cc(Br)c1OCc1ccc(F)cc1 | ? | -16% | ? | -7% | -50* | -3
O=C(CNC(=O)c1ccccc1F)N/N=C/c1cc(Br)ccc1OC(=O)/C=C/c1ccco1 | 6.5µM* | -30% | ? | -10% | 71 | -17
O=C(c1ccc(S(=O)(=O)Nc2ccc(F)cc2)cc1)N1CCN(c2ccccn2)CC1 | -1% | -3% | -2%[9.22 µM] | -17% | -54* | 38
Cc1ccc2c(CC(=O)Nc3c(C(=O)c4ccc(F)cc4)oc4ccccc34)coc2c1C | / | -3% | / | 3% | / | -15
CCN(CC)C(=O)Oc1ccc2ccccc2c1Br | 5% | 0% | ? | 14% | -60* | 13
Cc1ccc(OCC(=O)Nc2cccc(S(=O)(=O)NC3=NCCCCC3)c2)cc1C | -8% | 1% | 10% | 5% | 17 | -11
O=C(c1ccc(S(=O)(=O)N2CCOCC2)cc1)N1CCN(c2ccccn2)CC1 | -39% | 1% | 1.5µM* | 7% | 10 | 18
COc1ccc(Cl)cc1NC(=O)NCCn1c(=O)oc2ccc(C)cc21 | / | 6% | / | -1% | / | /
CCOc1ccc(CC(=O)Nc2ccc3nc(N4CCCCC4)cc(C)c3c2)cc1OCC | / | 0% | / | -7% | / | /
c1ccc(CNc2nc(NCc3ccccc3)c3sccc3n2)cc1 | / | -12% | / | / | -73* | /
CCN(CC)C(=O)c1sc2c(c1C)c(=O)n(-c1ccccc1)c(=O)n2Cc1c(C)cc(C)cc1C | / | -3% | / | 2% | / | /
CN1CCN(c2cc3c(c4c2[nH]c2ccccc24)C(=O)CC(C)(C)C3)CC1 | ? | -15% | 21µM* | -3% | -65* | -12
SMILES | SW480 rereplic | Vif-APOBEC3G blk | MCF10A rerep | Vif-APOBEC3F blk | IL1B secr inh | Giardia kill
O=C(NCc1cccc(Cl)c1)c1ccc(CS(=O)Cc2ccc(Cl)cc2)o1 (centres undefined) | -8% | 0% | 1% | 0% | -74* | -15
COc1ccc(CNC(=O)Cc2ccc(NC(=O)C3=C(C)OCCS3)cc2)cc1 | ? | ? | 8.2µM* | -5% | 49 | ?
CCc1ccccc1NC(=O)c1ccc2c(c1)nnn2C1CCCC1 | / | -8% | / | -5% | / | /
Cc1cc(C)c2c(C)ccnc2c1 | / | -5% | / | / | / | /
O=C(c1ccccc1)N1CCN=C1SCc1ccc([N+](=O)[O-])cc1 | -4% | -3% | 10% | 6% | -8 | 12
CC1=NN(c2ccc(Br)cc2)C(=O)/C1=C/c1ccc(-c2ccccc2C(=O)O)o1 | 14% | -1% | 23µM* | -5% | -14 | -17
CC(=O)Nc1ccc(NC(=O)c2cc([N+](=O)[O-])cc([N+](=O)[O-])c2)cc1 | 0% | -9% | -11% | 7% | 41 | 2
C=CCn1c(C)cc(C(=O)CSc2nnc(Cc3ccccc3)o2)c1C | 10% | -1% | 23% | 3% | 7 | -11
C#CCOCCOCCOCCNc1nc(N2CCN(C(=O)CCCCCCCCCCNC(=O)Cn3cc(C[C@@H](C)O)nn3)CC2)nc(N2CCN(C(=O)CCCCCCCCCCNC(=O)[C@@H](CCC(=O)O)n3cc(CCCCCN)nn3)CC2)n1 | -6% | -10% | -2% | 3% | ? | 13
Cc1ccc(Cn2c(=O)n(Cc3ccccc3Cl)c(=O)c3cccnc32)cc1 | / | 0% | / | 1% | / | /
O=C(CNC(=O)c1ccccc1Br)N/N=C/c1cc(Br)ccc1O | 7.3µM* | -1% | ? | -4% | 264 | ?
Cc1nc2sc(-c3ccccc3)cc2c(=O)n1N | 2% | 0% | 15% | -4% | -23 | -12
Cc1cc(CNC(=O)COc2ccc(F)cc2Cl)cc(C)c1O | -9% | -3% | 7% | 1% | -88* | -19
CCn1cc2nc(SCC(=O)Nc3ccccc3F)n(Cc3ccc(C)cc3)c(=O)c2n1 | / | 1% | / | 4% | / | /
CCC(=O)Nc1cc(C(=O)OC(C(=O)c2ccc(C)c(C)c2)c2ccccc2)ccc1C (centres undefined) | ? | -6% | 4% | 2% | -59* | 44
Cc1nc2c(o1)C(=O)c1ccccc1C2=Nc1ccccc1 | 4.1µM* | -8% | 6.5µM* | 9% | -100* | -101*
CCC(C)c1ccc(NC(=O)Nc2cnccn2)cc1 (centres undefined) | 3.3µM* | ? | 5.8µM* | -7% | 17 | 2
Cc1ccc(C)c(NC(=O)Cn2c(=O)n(CCCS(=O)(=O)C3CCCCC3)c(=O)c3ccccc32)c1 | / | 4% | / | 5% | / | /
CCCN(Cc1ccc(C)cc1)C(=O)c1ccc(CNS(=O)(=O)c2ccc(C(C)=O)cc2)cc1 | -18% | 5% | 48% | 1% | -8 | -8
COc1ccc(OC)c(NC(=O)COCc2cc(-c3ccc(F)cc3)on2)c1 | / | 3% | / | 1% | / | /
O=C1C=C(c2cccs2)C[C@H](c2ccccc2)[C@H]1n1nnc([N+](=O)[O-])n1 | ? | -14% | ? | -9% | -57* | -21

Screening results: PubChem BioAssay, National Center for Advancing Translational Sciences (NCATS)
